GLP1R cytotox: cytotoxic in the GLP-1 receptor inverse agonist counter-screen; HEK293 cAMP-luciferase reporter cells, luminescence, 24 h; Potency, µM (doses to about 38.3 µM), usual class: inhibitors; 410,000 compounds, 0.13% hits; AID 624418;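 note: loss of luciferase light is scored as toxicity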
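Compound-treated cells are incubated 24 hr at 37 deg C under 5% CO2 after a 12 hour attachment period, then luciferase detection reagent is added and luminescence is measured following 12 min at room temperature; lowered signal indicates toxicity.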
GLP1R ag: GLP-1 receptor (human) agonism. 380,000 compounds, 0.007% hits. P43220. Potency, µM (series often up to 45.6 µM), usual class: activators. HEK293 GLP-1R CRE-luciferase, luminescence, 4-6 h; cells express a hypersensitive GLP-1R form
GLP1R inv ag: acts as inverse agonist at human GLP-1 receptor. P43220. HEK293 GLP-1R CRE-luciferase, luminescence, 24 h; GLP-1R form is constitutively active. Potency, µM (series often up to 38.3 µM), hits mostly inhibitors. 410,000 compounds, 1.6% hits; note: nearly all actives have a fitted effect of over 55% in size
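HEK293 cells stably co-expressing constitutively active GLP-1R and a cAMP-responsive luciferase reporter were seeded in DMEM with 10% Nu serum, given compounds after 12 h, and incubated 24 h at 37 deg C. Luminescence was then read.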
ClpP mod: qHTS Assay for Activators of ClpP; AID 651965, 2013; Potency, µM (doses to about 57.5 µM); 340,000 compounds, 1.9% hits; purified B. subtilis ClpP, FRET peptide cleavage, 20 min; active = well fitted falling curve with a large enough effect; inconclusive = small, poorly fitted or top-dose-only effect; inactive = no such curve, though single readings can be large or run the other way; note: the source files actives as falling curves though it sought activators and does not explain the sign; nearly all actives have a fitted effect of over 65% in size
Target sequence (P80244 whole entry, looked up): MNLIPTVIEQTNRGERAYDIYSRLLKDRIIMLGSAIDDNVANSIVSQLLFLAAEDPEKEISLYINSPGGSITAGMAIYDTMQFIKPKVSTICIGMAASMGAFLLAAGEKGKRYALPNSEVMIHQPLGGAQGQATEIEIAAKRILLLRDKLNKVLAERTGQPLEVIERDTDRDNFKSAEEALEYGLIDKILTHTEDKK
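FRET quenching reversal measured ClpP activation: 10 microg/mL B. subtilis ClpP at pH 8 with the FRET-FV decapeptide, read at 430 nm after 320 nm excitation. The 20-min minus 0-min signal was scaled between DMSO/no-enzyme wells and ADEP (5.8 microM final).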
A number is an active result; n = inactive; u = inconclusive; x = not tested or not shown; ! = a repeat was not active. Most compounds without a hit are left out; they make up all but 3.2% or so of the library. Unless noted, calls come from the whole dose curve; as a rule, active = well fitted curve in the direction sought with a large enough effect; inconclusive = small, poorly fitted or top-dose-only effect, or another doubt; inactive = no such curve, though single readings can be large; an effect the other way counts as inactive or inconclusive.

SMILES	GLP1R cytotox	GLP1R ag	GLP1R inv ag	ClpP mod
Cc1ccc(N2CCN(C(=O)c3ccccc3Br)CC2)c(C)c1	n	n	10µM	n
CCc1ccc(CNC(=O)Cn2nc(C)n3c(cc4cc(C)ccc43)c2=O)cc1	n	x	n	u
CCCCCCCCNc1ccccc1S(=O)(=O)NCc1ccccc1	n	n	u	32µM
O=C(NCCc1ccc(Cl)cc1)c1ccc2c(c1)N(Cc1ccc(Cl)cc1)C(=O)CS2	n	n	n	n
O=C(Cc1cccs1)Nc1ccc(S(=O)(=O)N2CCCCC2)cc1	n	n	10µM	n
CCN(CC)S(=O)(=O)c1ccc2oc(C(=O)NC3CCCc4ccccc43)c(C)c2c1 (centres undefined)	n	n	8.91µM	n
COCC(=O)Nc1cccc(-c2nc3cccnc3s2)c1	n	x	n	n
COc1ccc(N(CC(=O)NC(C)c2ccccc2)S(=O)(=O)c2c(C)noc2C)cc1 (centres undefined)	n	n	8.9µM!	n
CN(C)CCCNC(=O)C(=O)Nc1ccc2c(c1)N(S(=O)(=O)c1cccs1)CCC2	n	n	n	n
CCOC(=O)c1sc2nc(N3CCOCC3)c3c(c2c1N)CC(C)(C)N(C)C3	n	n	n	7.1µM
O=C(CON=C1c2ccccc2-c2ccccc21)NC12CC3CC(CC(C3)C1)C2	n	n	1µM	n
OC(CNc1ccccc1)COc1ccc(OCC(O)CNc2ccccc2)cc1 (centres undefined)	n	n	6.31µM	n
CCN(CC)CCCNC(=O)c1ccc2nc(N3CCCCC3)sc2c1	n	x	u	n
CCN(CC)CCCN1CC(O)=C(c2nc3ccccc3s2)C1=N	n	n	11.2µM	u
O=C(O)c1sccc1SCc1ccc(Cl)c(Cl)c1	n	n	n	n
Cc1cc(C(=O)OCC(=O)N2CCN(C(=O)c3ccco3)CC2)c(C)n1-c1ccc(F)cc1	n	n	u	n
O=C(C(Cc1ccccc1)n1cccc1)N1CCN(c2cccc(Cl)c2)CC1 (centres undefined)	n	n	11µM	n
Cc1ccc(OCC(=O)N(Cc2ccccc2)C(C)(C)C)c([N+](=O)[O-])n1	n	n	n	n
Cc1cccc(N(C(=O)c2nsc(Cl)c2Cl)C(C(=O)NC2CCCC2)c2ccc(O)cc2)c1C (centres undefined)	n	n	8.9µM	n
COc1ccc([N+](=O)[O-])cc1NC(=S)NC(NC(=O)C(c1ccccc1)c1ccccc1)C(Cl)(Cl)Cl (centres undefined)	u	n	2.5µM	n
CCO[C@H]1OC(C(=O)NCc2nc3ccccc3[nH]2)=C[C@@H](C2CCCCC2)[C@@H]1CCCO	n	n	10µM	n
COc1cccc(-c2nn(C)c3sc(C(=O)NCCCN(C)Cc4ccccc4)cc23)c1	u	n	5.6µM	n
COc1ccc(C(=O)/C=C2/C(=O)Nc3ccccc32)cc1OC	n	n	n	n
O=C(CC1N=C2c3ccccc3N=C(SCC(=O)Nc3ccccc3F)N2C1=O)NCc1cccs1 (centres undefined)	n	x	n	n
N#C/C(=C/c1ccc(Sc2nc3ccccc3[nH]2)o1)c1cccc(Br)c1	n	n	10µM	n
SMILES	GLP1R cytotox	GLP1R ag	GLP1R inv ag	ClpP mod
Cc1cccc(C)c1NC(=O)CCCSc1nnc(-c2ccc(Cl)cc2)n1-c1ccccc1	n	n	5.6µM	n
Cc1c(C(=O)N(C)C2CCCCC2)sc2ncnc(N3CCN(c4ccccc4F)CC3)c12	n	n	13µM	n
CCSc1nc(N2CCCCC2)c2c(c1C#N)CCCC2	n	n	n	u
CN(C)CCCN(C(=O)CCOc1ccccc1)c1nc2ccc(F)cc2s1	10µM	n	u	n
Cc1cc(=O)oc2ccc(OCC(=O)NCc3ccco3)cc12	n	n	n	u
CC(C)N(CC#CC(O)(c1ccccc1)c1ccccc1)C(C)C	n	n	u	32µM
COc1cc(OC)c(C(=O)NCc2nc(-c3ccccc3)no2)cc1OC	n	x	n	n
CCCCNC(=O)CSc1nc2ccccc2nc1Cc1ccc(Cl)cc1	n	x	n	n
COc1cccc(NC(=O)C2(C)CCN2CCc2ccccc2)c1 (centres undefined)	n	n	11.2µM	n
CCOc1ncccc1C(=O)N1CCN(c2cc(Cl)ccc2C)CC1	n	u	1µM	x
COCCNC(=O)CSc1nnc(NC(=O)Nc2ccc(C)cc2)s1	n	x	n	n
Cc1ccc(C)c(NC(=S)NC(NC(=O)Cc2cccc3ccccc23)C(Cl)(Cl)Cl)c1 (centres undefined)	6.31µM	n	u	n
Brc1ccc(-c2nc3ccccc3s2)s1	n	n	n	28µM
COc1ccc(C2C(C(=O)Nc3ccc(C)cc3C)=C(C)Nc3nc(SCc4cccc(C)c4)nn32)c(OC)c1 (centres undefined)	n	n	n	n
Cc1ccc(NC(=O)Cc2ccc(-c3ccccc3)cc2)nc1	n	n	10µM	n
O=C(NCc1ccco1)c1ccc(-c2ccc(F)c(F)c2)c2ccoc12	n	n	u	35.5µM
CC(C)(C)CC(C)(C)N=C1Nc2ccccc2N[C@]12C[C@H]1CCCC(=O)N3CC[C@@H](C2)[C@@H]13	x	x	x	n
CCOc1ccccc1CNC(=O)c1cn(C)c(=O)c2c1c1ccccc1n2C	n	n	n	11.2µM
CCOC(=O)/C(=C\c1ccccc1)NC(=O)c1ccccc1	n	n	n	n
O=C1/C(=C/N(C(=O)c2ccco2)c2ccc(Cl)cc2)Sc2ccccc21	n	n	u	10µM
CC(=O)Nc1cc(-c2nc3ccccc3s2)ccc1C	n	x	n	n
CC(C)Cc1nnc(NC(=O)CCC(=O)N2CCN(c3ccccn3)CC2)s1	n	n	n	25µM
COc1ccc(S(=O)(=O)Nc2ccccc2-c2nnn(CC(=O)Nc3ccccc3OC)n2)cc1	n	n	u	n
Clc1ccc(CN2C3=NCCCN3c3ccccc32)cc1Cl	n	n	11µM	x
O=C1C=C(CO)OCC1=O	x	n	x	x
COCCNc1nc(N)c([N+](=O)[O-])c(NCC2CCCO2)n1 (centres undefined)	n	n	n	25µM
CCOC(=O)c1c(Nc2cccc(C(=O)OC)c2)nnc(-c2ccccc2)c1-c1ccccc1	n	n	n	n
CCOC(=O)N1CCN(C(=O)c2ccccc2CCc2ccccc2)CC1	n	n	8.91µM	n
Cc1ccc2c(c1)N(C(=O)CCC(=O)NCc1cccs1)CC(C)O2 (centres undefined)	n	x	n	n
C/C(=N\NC(=O)c1c(Cl)c(C)nn1C)c1cccc(NC(=O)COc2ccccc2)c1	n	n	n	n
